Screening data as filed in PubChem.
Most compounds without a hit are left out; they make up all but 6.1% or so of the library.
D1 potentiator: Potentiators of Human D1 Dopamine Receptor: qHTS; D(1A) dopamine receptor (Homo sapiens), P21728; HEK293 TREx D1 cells, calcium flux, dopamine EC20 potentiation; potentiation, % at 10 µM; 0.036% of 360,000 active; AID 504651, 2011; in the data active = potentiation above about 30%; also: 0% is about no effect
Target sequence (P21728 whole entry, looked up): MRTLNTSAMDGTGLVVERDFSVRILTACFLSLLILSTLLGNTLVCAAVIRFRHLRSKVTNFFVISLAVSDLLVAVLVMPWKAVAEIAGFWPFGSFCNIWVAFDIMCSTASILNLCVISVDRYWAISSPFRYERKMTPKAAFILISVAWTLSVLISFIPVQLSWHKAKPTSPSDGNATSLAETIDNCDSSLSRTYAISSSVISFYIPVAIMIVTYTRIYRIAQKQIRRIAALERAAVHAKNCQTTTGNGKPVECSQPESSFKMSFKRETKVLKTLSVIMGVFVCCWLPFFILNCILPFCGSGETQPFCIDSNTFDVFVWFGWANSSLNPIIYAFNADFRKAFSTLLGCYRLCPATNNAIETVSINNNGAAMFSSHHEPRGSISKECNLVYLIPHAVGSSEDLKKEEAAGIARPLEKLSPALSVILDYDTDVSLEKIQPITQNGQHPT
D1 antagonist: Antagonist of Human D 1 Dopamine Receptor: qHTS; D(1A) dopamine receptor (Homo sapiens), P21728; HEK293 TREx D1 cells, calcium flux, dopamine EC80; active compounds read low; activity change, negative = inhibition, % at 10 µM; 3.2% of 360,000 active; AID 504652, 2011; in the data active = activity change below about -30%; also: % is scaled to controls: 0 for no effect and ±100 for the full control effect
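Inducible Hek293 Trex D1 cells (tetracycline, overnight, 30 C). Calcium dye 30–90 min RT. Antagonist mode: EC80 dopamine added after 180 s compound read.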
DRD3 agonist: qHTS of D3 Dopamine Receptor Agonist: qHTS; D(3) dopamine receptor (Homo sapiens), P35462; D3R DiscoveRx beta-arrestin cells, luminescence, 90 min; max activation, %; 0.58% of 410,000 active; AID 652048, 2013; in the data active = max activation above about 30%; also: 0% is about no effect
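Agonist mode: compounds and dopamine controls were applied to plated cells for 90 min at 37 degrees C after an overnight attachment at 1500 cells/well. Luminescent read-out followed 30 - 60 minutes at room temperature with DiscoveRx detection reagent.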
DRD3 antagonist: qHTS of D3 Dopamine Receptor Antagonist: qHTS. D3R cells, DiscoveRx beta-arrestin luminescence, antagonist mode; active compounds read low. max response, negative = inhibition, %. AID 652054, 2013. 2.5% of 360,000 active; in the data active = max response below about -50%; inconclusive = no clear call, values can overlap the other calls; also: % is scaled to controls: 0 for no effect and ±100 for the full control effect
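Cells expressing the human receptor were seeded at 1500 cells/well, incubated overnight at 37 degrees C in 5% CO2, then exposed to library compounds with dopamine controls for 90 minutes at 37 degrees C before luminescent detection.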
D1 ag: Allosteric Agonists of the Human D1 Dopamine Receptor: qHTS. 1% of 360,000 active. activation, % at 2 µM. D(1A) dopamine receptor (Homo sapiens), P21728. HEK293 T-REx D1 cells, calcium flux, agonist mode; in the data active = activation above about 30%; also: 0% is about no effect
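Agonism was scored from calcium flux recorded over 180 s (1 read/s) after pintool compound addition, following a 10-cycle baseline. Cells were inducible force-coupled HEK293 TREx D1, plated overnight at 30 C and loaded with no-wash calcium dye.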
Numbers without * were called inactive; ? = inconclusive; / = not tested or not shown.

SMILES	D1 potentiator	D1 antagonist	DRD3 agonist	DRD3 antagonist	D1 ag
COc1ccccc1S(=O)(=O)Cc1ccc(C(=O)NCCCN2CCN(c3ccc(F)cc3)CC2)o1	-23	-62*	-6	-77*	1
CCn1nc(C)c(CNC(=O)CCc2nnc(Cc3c[nH]c4ccccc34)o2)c1C	-8	-49*	-15	-3	2
CO/N=C/c1ccc(N2CCN(C(=O)c3cccc(C(F)(F)F)c3)CC2)c([N+](=O)[O-])c1	-2	-12	52*	45	10
O=C(Cc1ccc(Br)cc1)Nc1cccc(-c2cn3c(n2)SCC3)c1	-13	-41*	2	16	10
CCN1CC2([N+](=O)[O-])C=CC(=O)C([N+](=O)[O-])(C1)C2CC(=O)c1ccccc1 (configuration not stated)	-7	-3	1	-68*	-1
O=C(Nc1nccs1)c1ccc(CSc2nnnn2-c2ccccc2)cc1	1	-34*	1	-13	9
COc1ccc(Nc2nc(N)nc(CN(C)C3CCCCC3)n2)cc1	-5	-34*	11	-15	1
O=C(NC1CC2CCCC(C1)N2Cc1ccc(F)cc1)c1ccc(F)cc1 (configuration not stated)	-9	-68*	-22	-108*	4
Cc1cccc(N(C)S(=O)(=O)c2nnc(NC(=O)C(C)(C)C)s2)c1	0	9	4	/	2
COc1ccc(Br)cc1CN(C)CC(=O)Nc1cc(Cl)ccc1Cl	2	-31*	-1	34	6
COc1ccc(NC(=O)c2ccc(-c3ccccc3)cc2)cc1S(=O)(=O)N1CCOCC1	-5	-30*	5	14	6
O=S1(=O)[C@H]2C[C@@H]3CC[C@]2(CN1Cc1cccc(F)c1)O3	-9	-47*	-18	5	1
O=C(COc1ccc(S(=O)(=O)NC2CCCCC2)cc1)N1CCN(c2ccc(F)cc2)CC1	-8	-30*	4	-26	10
COC(=O)c1ccccc1OC(=O)c1cc[n+]([O-])cc1	31*	9	-1	-5	7
CCOC(=O)c1sc2cc([N+](=O)[O-])cc(SCC(C)C)c2c1N	-4	18	15	13	55*
COc1cc(Cl)c(C)cc1Nc1c2c(nc3ccccc13)CCC2	-1	0	-14	/	0
COc1ccc(NC(=O)CSC2=Nc3ccccc3N=C(c3ccc(F)cc3)C2)cc1OC	-1	-12	2	/	1
COc1ccccc1NC(=O)c1nc(S(=O)(=O)Cc2ccccc2)ncc1Cl	-8	-38*	-32	-89*	4
Cn1cccc1Cc1nnc(SCC(=O)Nc2ccc(F)cc2)n1-c1ccc(F)cc1	2	-3	-7	12	1
CCn1c(NCc2ccco2)nc2ccccc21	-7	22	0	-10	-1
O=C(NN=Cc1c(O)ccc2ccccc12)c1ccc2c(c1)OCO2	/	/	-11	-25	/
COc1ccccc1/C=C/C(=O)OC(C)CN1CCOCC1 (configuration not stated)	-3	-19	-4	-83*	0
CCOc1ccccc1Nc1nnc(-c2cc3cc(Cl)ccc3oc2=O)s1	-2	-10	7	/	18
COc1ccc(CCn2c(SCCN3CCCCC3)nc3ccccc3c2=O)cc1OC	-1	-6	-3	-103*	4
CC(=O)N1CCc2cc(Br)cc(S(=O)(=O)N3CCC(C(=O)Nc4cccc(C)c4C)CC3)c21	1	-9	9	/	0
SMILES	D1 potentiator	D1 antagonist	DRD3 agonist	DRD3 antagonist	D1 ag
CN1CCCN(Cc2ccccc2C(F)(F)F)CC1	-3	-21	-6	-84*	4
CCc1ccc(CN(Cc2ccco2)C(=O)c2cc(-c3ccc(C)c(F)c3)on2)cc1	-3	8	10	/	6
COc1ccccc1C(=O)Nc1ccc2oc(-c3cccc4c(Br)cccc34)nc2c1	-1	2	9	/	1
Cc1ccc(C(C)C)c(OCCCNCc2cccnc2)c1	-4	-21	-7	?	10
C[C@H](CO)N1C[C@H](C)[C@@H](CN(C)CC2CCCCC2)Oc2ccc(NC(=O)Cn3cnnn3)cc2C1=O	/	/	35*	12	/
O=C(COc1ccc([N+](=O)[O-])cc1)Nc1cccc2cccnc12	-4	-2	3	/	3
Cc1ccccc1NC(=O)Nc1nc(C(N)C2CCCCC2)cs1 (configuration not stated)	/	/	-11	-84*	/
Cc1ccc(NC(=O)CN(C)C(=O)c2ccc(-n3cncn3)c([N+](=O)[O-])c2)cc1	-5	-55*	-8	5	0
O=[N+]([O-])c1cccc(S(=O)(=O)Nc2nc3ccccc3nc2Nc2cccc(S(=O)(=O)N3CCCCC3)c2)c1	-6	-32*	14	-6	20
CCCOc1ccc(CNC(=O)C(CC)n2nc(C)c3sc4ccccc4c3c2=O)cc1 (configuration not stated)	2	8	5	/	1
O=C(Nc1nc2ccccc2n1CCN1CCCC1)C1CCCCC1	-2	-30*	1	-82*	0
Cc1cc(C)cc(NC(=O)c2cc(C)nc3c2c(C)nn3-c2ccccc2)c1	-4	-7	-7	/	8
COc1ccc(O)c(C2Nc3ccccc3-n3c(-c4ccccc4)c4c(=O)n(C)c(=O)n(C)c4c32)c1 (configuration not stated)	-1	5	45*	/	2
COc1ccc(Cl)cc1NC(=O)Nc1cn(C)nc1C	-5	-61*	-22	8	17
CC(=O)C1=C(O)C(=O)N(c2cccc(C(=O)O)c2)C1c1ccccc1F (configuration not stated)	4	-87*	-16	-14	3
Cc1ccc(Cl)cc1N1CCN(c2ncnc3onc(-c4ccc(F)cc4)c23)CC1	-6	-36*	-15	/	1
c1ccc(COc2cccc(CNn3cnnc3)c2)cc1	-9	0	-11	-21	2
Cn1c(=O)c2sccc2n2c(CCCC(=O)Nc3ccc(Oc4ccccc4)cc3)nnc12	-5	0	5	/	0
CCc1ccccc1N(C)C(=O)c1cn(CC(C)C)c(=O)c2cc(OC)c(OC)cc12	0	0	7	/	3
COc1ccc(C(=O)c2sc3nc(-c4ccc(OC)cc4)ccc3c2N)cc1	-6	-8	1	16	61*
Clc1ccc2c(c1)C(C1=NCCN1)c1ccccc1CS2 (configuration not stated)	-2	-4	1	6	7
CCOCCCNC(=S)NC1CC2CCC(C1)N2Cc1ccccc1 (configuration not stated)	-1	2	-13	-62*	0
